Consider 23 compounds from PubChem BioAssay AID1851 (National Center for Advancing Translational Sciences (NCATS), 2009).

SMILES strings stand for the structures. In all, about 16,000 compounds went through this assay and about 5,700 (36%) were called active. About 24% were inconclusive and are not listed. The list shows a part of the results. Unmarked numbers belong to inactive results. Calls come from the whole dose curve; as a rule, active = well fitted curve in the direction sought with a large enough effect; inconclusive = small, poorly fitted or top-dose-only effect, or effect the other way; inactive = no such curve, though single readings can be large or run the other way.
% is set by controls: 0 for no effect and ±100 for the full control effect.

The target of this assay is Cytochrome P450 1A2 (Homo sapiens) (UniProt P05177). The assay is described as follows: Cytochrome panel assay with activity outcomes. Particulars: recombinant CYP, pro-luciferin dealkylation, luminescence, p450-cyp1a2; series mostly up to 57.1 µM; activity, negative = inhibition: at the top concentration.
Cytochrome P450 1A2 (Homo sapiens), sequence (P05177 whole entry, looked up): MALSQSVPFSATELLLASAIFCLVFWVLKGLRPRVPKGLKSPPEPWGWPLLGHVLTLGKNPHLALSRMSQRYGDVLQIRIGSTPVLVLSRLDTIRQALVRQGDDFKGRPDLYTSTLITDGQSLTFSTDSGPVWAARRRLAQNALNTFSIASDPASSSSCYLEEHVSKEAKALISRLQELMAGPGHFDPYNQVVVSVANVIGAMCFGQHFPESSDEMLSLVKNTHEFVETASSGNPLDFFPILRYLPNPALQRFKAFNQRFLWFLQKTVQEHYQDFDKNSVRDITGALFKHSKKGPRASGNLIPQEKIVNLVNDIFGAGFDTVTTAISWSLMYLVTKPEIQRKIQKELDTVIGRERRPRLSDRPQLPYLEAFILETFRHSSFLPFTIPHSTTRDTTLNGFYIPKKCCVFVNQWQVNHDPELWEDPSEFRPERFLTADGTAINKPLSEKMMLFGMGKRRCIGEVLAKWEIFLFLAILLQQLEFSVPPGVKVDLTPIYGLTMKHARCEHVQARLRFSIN
For the compound `CN(C)Cc1ccccc1-c1cc(NCc2cccs2)ncn1`, the AC50 (commonly the midpoint of the concentration-response curve, whichever way the signal moves) was 25.1 µM (active).
Turning to `COc1ccc(S(=O)(=O)N2CCC[C@H]2C(=O)NC2=NCCS2)cc1`, the “activity, negative = inhibition” value was -24.4%.
Take `O=C(CC1CCCCC1)N1CCC(c2nc(-c3ccc(S(=O)(=O)N4CCCC4)cc3)no2)CC1`: the “activity, negative = inhibition” value was -1.32%.
`O=C(O)/C=C(/C(=O)O)[C@]12CCN3CC4=CCO[C@@H]5CC(=O)N[C@@H]1[C@H]5[C@H]4C[C@H]32`: the activity, negative = inhibition is -15% [at 2.29 µM].
Consider `C/C(=N\O)c1cccc[n+]1Cc1ccccc1`, for which the activity, negative = inhibition is -0.979% [at 11.4 µM].
With `Cc1ccc(S(=O)(=O)n2c3ccccc3c3nnc(C(=O)c4ccccc4)nc32)cc1`, the activity, negative = inhibition is -2.9% [at 11.4 µM].
Still for that read-out and setting: under `CC(C)(Oc1ccc(-c2cccc3ccccc23)cc1)C(=O)O` stands 8.77% [at 11.4 µM].
Consider `CN(C)c1nc(-c2ccccc2C(F)(F)F)nc2ccccc12`, for which the AC50 was 0.251 µM (active).
`Oc1ccc(-c2[nH]ncc2-c2ccc(Cl)cc2)c(O)c1`: the AC50 was 1.58 µM (active).
As to `O=C(N/N=C/c1ccccn1)c1ccco1`, the AC50 was 15.8 µM (active).
On to `CCOc1ccc2nc(N3CCCCCC3)sc2c1`, for which the AC50 is 2.82 µM (active).
Take `CC(=O)N1CCC2(CCCN(Cc3nccs3)C2)CC1`: the “activity, negative = inhibition” value is -12.1%.
On to `CCCN1C(=O)/C(=C/c2ccc(C)s2)SC1=Nc1ccc(OC)cc1`, for which the AC50 is 11.2 µM (active).
For `C#C[C@@]1(O)CC[C@@H]2[C@@H]3CCC4=CC(=O)CC[C@@H]4[C@H]3CC[C@]21C`, the activity, negative = inhibition was -14.1% [at 25.6 µM].
With `COc1cccc2cc(C(=O)CC3(O)C(=O)N(Cc4ccccc4)c4ccccc43)c(=O)oc12` (stereo not drawn), the AC50 is 15.8 µM (active).
For `C=CCn1c(SCC(=O)NC2CCCCC2)nnc1C1CCCCC1`, the “activity, negative = inhibition” value was 1.5%.
With `N#Cc1cccc(-c2nccc(NCc3cccnc3)n2)c1`, the AC50 was 0.251 µM (active).
Take `CN(C)CCNc1ccccn1`: the “activity, negative = inhibition” value is -5.87% [at 11.4 µM].
For the compound `c1csc(CNc2ncnc3ccc(-c4ccoc4)cc23)c1`, the AC50 is 3.16 µM (active).
Turning to `Cc1ccc(C2C(C(=O)c3sc(C)nc3C)=C(O)C(=O)N2CCN2CCOCC2)o1` (stereo not drawn), the “activity, negative = inhibition” value was -8.98%.
Regarding `Cc1cnc(NC(=O)CSc2ccc(Cl)cc2)s1`, the AC50 was 3.16 µM (active).
Turning to `CO[C@H]1C[C@@H]2C[C@H](O)C[C@@H](CC(=O)O[C@@H](/C=C\CC(C)C)C[C@@H]3CC[C@H](C)[C@@H](C1)O3)O2`, the “activity, negative = inhibition” value was -2.91% [at 11.4 µM].
As for `CO[C@@H]1COC(=O)[C@H](C)NC(=O)C/C=C\[C@@H](C)[C@@H](NS(=O)(=O)c2ccc(C)cc2)COC(=O)C/C=C\[C@@H]1C`, the activity, negative = inhibition is -6.59% [at 11.4 µM].
